Among the data in PubChem BioAssay (EPA / NIEHS) are outcome and AC50 values, retold here.

The structures appear in SMILES notation. The source made the active and inactive calls. Rule for the calls: active = hit-call score of the fitted dose curve at least 0.9, where 1 is the maximum; inactive = score below 0.9. Peptide text beside a SMILES is read from it.

The nature of the assay: ATG_NRF2_ARE_CIS: Attagene CIS-FACTORIAL HepG2 Assay for human Nuclear Factor Erythroid 2 Related Factor 2 (NFR2) response to Antioxidant Response Elements (ARE) (AID 2282992). The conditions noted are these: HepG2 Attagene ARE/NRF2 reporter, transcription factor activity; actives raise or lower the signal. On the procedure: ATG_CIS is a cell-based, multiplexed-readout assay that uses HepG2, a human liver cell line, with measurements taken at 24 hours after chemical dosing in a 24-well plate.ATG_NRF2_ARE_CIS is one of 52 assay component(s) measured or calculated from the ATG_CIS assay. It is designed to make measurements of mRNA induction, a form of inducible reporter, as detected with fluorescence intensity signals by Reverse transcription polymerase chain reaction (RT-PCR) and Capillary electrophoresis technology.Data from the assay component ATG_NRF2_ARE_CIS was analyzed into 1 assay endpoint. This assay endpoint, ATG_NRF2_ARE_CIS, was analyzed with bidirectional fitting relative to DMSO as the negative control and baseline of activity. Using a type of inducible reporter, measures of mRNA for gain or loss-of-signal activity can be used to understand the reporter gene at the transcription factor-level as they relate to the gene NFE2L2. Furthermore, this assay endpoint can be referred to as a primary readout, because this assay has produced multiple assay endpoints where this one serves a reporter gene function. To generalize the intended target to other relatable targets, this assay endpoint is annotated to the dna binding intended target family, where the subfamily is basic leucine zipper.
Human liver HepG2 cells are transiently transfected with multiple reporter transcription units (MRTUs) in 6-well plates using FuGene 6 reagent (Roche; 3 ml FuGene/1 mg DNA). The MRTU constructs are regulated by a cis-regulating element (promoter). […] A major difference between the CIS and TRANS system is that in CIS activities of endogenous TFs are measured, whereas the TRANS assay evaluates changes in activities of exogenous, chimeric NR-Gal4 proteins. […] At the end of 24 hour incubation, total RNA was isolated using TriZol reagent (Invitrogen). The isolated RNA is then reverse-transcribed using oligo(dT) primer and Mo-MLV reverse transcriptase (Invitrogen) with DNAse I (Ambion) treatment for 30 min. The one-tenth of the produced cDNA was amplified by PCR using Taq DNA polymerase (Invitrogen) and two reporter sequence-specific primers. The PCR products were fluorescently labeled by primer extension with 6-arboxyfluorescein (6-FAM) 5'-labeled reporter sequence-specific primer (2 min at 95 C, 20 s at 68 C and 10 min at 72 C) and these products were digested with 5U of HpaI (New England Biolabs) for 2h at 37 C. The fragments were purified using Qiaquick PCR columns (Qiagen), analyzed on an ABI 3130xL genetic analyzer (Applied Biosystems) with peak positions identified by using a set of X-rhodamine (ROX)-labeled MapMarker1000 molecular weight standards (BioVentures). The raw capillary electrophoresis data was processed using Attagraph software (Attagene).
Take `COC(=O)CC(C)CCC=C(C)C` (stereo not given): the compound was classed as inactive.
Regarding `CC(=O)/C=C/C1C(C)=CCCC1(C)C` (stereo not given), the call was inactive.
With `CCOc1ccc(NC(N)=O)cc1`, the outcome was inactive.
Take `O=S(=O)(O)c1ccc(N=Nc2c(O)ccc3ccccc23)cc1`: the AC50 (commonly the midpoint of the concentration-response curve, whichever way the signal moves) was 34.1 µM (active).
`O=C(O)CCCC(=O)O`: the compound was classed as inactive.
Turning to `CCCSSCCC`, the outcome was inactive.
Take `CCCCOCC(C)O` (stereo not given): the call was inactive.
In the case of `COC(=O)[C@H](Cc1ccccc1)NC(=O)[C@@H](N)CC(=O)O` (H-Asp-Phe-OMe), the result was inactive.
Consider `CCCCCCO`, for which the compound was classed as inactive.
Still for that read-out and setting: under `COCC(=O)O` stands “inactive”; under `c1ccc(-c2nc3ccccc3[nH]2)cc1`, “inactive”.
Turning to `Nc1ccc(O)c([N+](=O)[O-])c1`, the AC50 is 57.9 µM (active).
As to `Nc1ccc(C(=O)OCCCOC(=O)c2ccc(N)cc2)cc1`, the outcome was inactive.
On the same count and under the same terms, under `CC(C)C(=O)OCCOc1ccccc1` stands “inactive”; under `CCCCOCCOC(=O)COc1ccc(Cl)cc1Cl`, “inactive”; under `Cc1c(O)cccc1O`, “inactive”.
In the case of `CCCCCCCC(=O)OCC(COC(=O)CCCCCCC)OC(=O)CCCCCCC`, the outcome was inactive.
With `CCCCCCCO`, the outcome was inactive.
The same measure, in the same setting: under `CCCCOCCOCCOC(C)=O` stands “inactive”.
`CCC(C)C(=O)OC` (stereo not given): the call was inactive.
As for `O=C(O)C1CCC(C(=O)O)CC1` (stereo not given), the outcome was inactive.
Still for that read-out and setting: under `CCOC(=O)[C@H](O)[C@@H](O)C(=O)OCC` stands “inactive”.
For the compound `C=C1C[C@H]2[C@@H]3C=C(C)C4=CC(=O)CC[C@]4(C)[C@H]3CC[C@]2(C)[C@@]1(OC(C)=O)C(C)=O`, the AC50 is 42.1 µM (active).
Take `CCCCCCCCCCCCCc1ccccc1`: the outcome was inactive.
`CCCCCCCOC(=O)c1ccc(O)cc1`: the AC50 is 39.4 µM (active).
On to `Nc1nc(N)nc(-c2ccccc2)n1`, for which the result was inactive.
In the case of `C1CNCCN1`, the call was inactive.
Consider `CCCCCCCCCCCC(=O)N(C)CC(=O)O`, for which the AC50 was 97.5 µM (active).
The same measure, in the same setting: under `COc1ccc(C(=O)c2ccccc2)c(O)c1` stands 100 µM (active).
`O=C(OCCc1ccccc1)c1ccccc1`: the call was inactive.
Regarding `N#Cc1ccc(C(c2ccc(C#N)cc2)n2cncn2)cc1`, the compound was called inactive.
As for `CC1=CC=C(C(C)C)CC1`, the AC50 is 152 µM (active).
With `COC(=O)C=Cc1ccccc1`, the outcome was inactive.
Turning to `CC(C)CCCCCOC(=O)CS`, the AC50 is 19.5 µM (active).
As for `c1ccc(Nc2cccc3ccccc23)cc1`, the AC50 was 33.4 µM (active).
In the case of `CCCCCC(=O)OCC`, the result was inactive.
As for `CCCCCC1=CCCC1=O`, the AC50 was 55.8 µM (active).
Still for that read-out and setting: under `CCCCCCCCC(CO)CCCCCC` (stereo not given) stands 81.3 µM (active).
As for `O=C(O)CCC(=O)O`, the result was inactive.
As to `O=C1c2ccccc2C(=O)c2cc(S(=O)(=O)O)ccc21`, the AC50 was 100 µM (active).
